The source made the active and inactive calls. The call rests on the fitted dose curve; in most records, active means well fitted activation curve with a large enough effect; inactive means flat fitted curve, though single readings scatter.

The target in this assay is Pyruvate kinase PKM (Homo sapiens) (UniProt P14618). In words: qHTS for Activators of Human Muscle Isoform Pyruvate Kinase: Extended Characterization Using A Lactate Dehydrogenase (LDH) Assay. Conditions: purified hPK-M2, LDH-coupled NADH fluorescence kinetic. The text has this: Human pyruvate kinase muscle 2 (hPK-M2)enzyme was supplied as a highly purified (>95% pure) preparation from Harvard Medical School and a secondary assay was used to evaluate compounds. This assay couples the formation of pyruvate from hPK-M2 using lactate dehydrogenase (LDH) and NADH. The depletion of NADH is followed in a fluorescent-based kinetic assay that follows the formation of pyruvate to lactate, as catalyzed LDH (described by Hannaert et al., 2002)1 Pyruvate kinase substrates, PEP and ADP, were present in the assay at 0.1 mM and 4 mM respectively. In this kinetic assay initial rates were determined by following the fluorescence of NADH depletion. NIH Chemical Genomics Center [NCGC] NIH Molecular Libraries Probe Centers Network [MLPCN] MLPCN Grant: MH085679 Assay Submitter (PI): Matthew G. Vander Heiden, Harvard Medical School
Sequence of Pyruvate kinase PKM (Homo sapiens) (P14618 whole entry, looked up, canonical isoform): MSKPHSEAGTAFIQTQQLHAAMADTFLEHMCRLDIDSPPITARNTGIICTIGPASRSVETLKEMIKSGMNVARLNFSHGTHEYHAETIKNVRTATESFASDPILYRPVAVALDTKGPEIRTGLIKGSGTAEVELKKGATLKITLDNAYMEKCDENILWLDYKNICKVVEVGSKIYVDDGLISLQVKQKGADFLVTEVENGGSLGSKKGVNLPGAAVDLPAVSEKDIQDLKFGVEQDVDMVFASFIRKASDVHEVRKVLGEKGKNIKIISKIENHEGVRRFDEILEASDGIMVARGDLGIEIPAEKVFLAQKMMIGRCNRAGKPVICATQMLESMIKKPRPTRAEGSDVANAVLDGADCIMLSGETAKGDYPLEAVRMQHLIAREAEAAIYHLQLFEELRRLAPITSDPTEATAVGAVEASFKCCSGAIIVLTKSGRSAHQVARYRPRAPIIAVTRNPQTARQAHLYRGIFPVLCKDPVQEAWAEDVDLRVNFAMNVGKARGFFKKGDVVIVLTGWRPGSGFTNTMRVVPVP
Three uL of substrate mix (final concentration, 50 mM Tris-Cl pH 8.0, 200 mM KCl, 15 mM MgCl2, 0.1 mM PEP, 4.0 mM ADP, and 0.2 mM NADH) was dispensed into black-solid 1536 well plates. 23 nL of compounds were delivered by a pin tool and 1 uL of enzyme mix (final concentrations, 10 nM hPK-M2 and 1 uM of LDH) was added. Plates were immediately placed in ViewLux (Perkin Elmer) and NADH fluorescence was determined at 30 second exposure intervals for between 3 and 6 minutes. Data were normalized to the uninhibited and EC100 activation using known activators such as fructose-bis-phosphate.
As for `Cc1cc2c(s1)c1cnn(Cc3ccc(F)cc3F)c(=O)c1n2C`, the Potency is 224 nM (active).
The value for `COc1cccc(Cn2ncc3c4sc(S(C)=O)cc4n(C)c3c2=O)c1` (stereo not given) was 146 nM (active); that for `Cc1cc2c(s1)c1cnn(Cc3cc(F)c(F)cc3F)c(=O)c1n2C` was 398 nM (active).
As to `Cc1cc2c(s1)c1cnn(Cc3c(Cl)ccc(C)c3F)c(=O)c1n2C`, the Potency is 562 nM (active).
The value for `Cc1cc2c(s1)c1cnn(Cc3cc(F)ccc3F)c(=O)c1n2C` was 447 nM (active).

The record behind these values is PubChem BioAssay AID602377 (National Center for Advancing Translational Sciences (NCATS), 2012).
